# Measurements from ChEMBL document CHEMBL4888484, “Replenishing the malaria drug discovery pipeline: Screening and hit evaluation of the MMV Hit Generation Library 1 (HGL1) against asexual blood stage Plasmodium falciparum ,using a nano luciferase reporter read-out” (2022).
# Out of some 4,800 compounds screened, about 410 (8.5%) showed an effect of 50% or more. For the sample, strong results were picked, then their nearest neighbours and some compounds at random.
# Tested on: Plasmodium falciparum
# Assay: Confirmatory screen in NF54 pLDH assay, in single point, at 2uM, 72h
# Assay type: functional, Erythrocyte
# Details: timepoint 72 hour
row,Structure (SMILES),% Inhibition
1,CC1COCCC1NCc1ncn(Cc2cccc(F)c2)n1 (stereo unspecified),-4%
2,Cc1ccc(-c2ccc(CN(CC(=O)NCC(=O)O)C(C)C)s2)cc1,13%
3,CCc1ccc(/C=C/c2c[nH]c3ccccc23)[n+](CC)c1,88%
4,CCn1c(=O)c(N2CCC(C(=O)NCCCc3ccccc3)CC2)nc2cccnc21,-22%
5,Cc1nn(-c2nc3ccccc3[nH]2)c2c1[C@@H](c1cccnc1)CC(=O)N2,79%
6,O=C(Nc1ccc(Cl)c(Cl)c1)Nc1ccc(Cl)cc1NC(=O)Nc1ccc(Cl)c(Cl)c1,65%
7,O=C(CNC(=O)c1ccc(C(F)(F)F)cc1)Nc1cnc2c(c1)COCC2,4%
8,COc1ccc(-c2[nH]ncc2C(=O)NCC2CCCCC2)cc1OC,6%
9,O=C(CN1CCN(Cc2ccccc2F)C1=O)NC1CCCCCCC1,-2%
10,Cc1c(F)cccc1NC(=O)N1CCN(C2=CC3=N[C@@H](C)CN3C=N2)CC1,54%
11,O=C(Cn1cccn1)Nc1cccc(S(=O)(=O)N2CCCC2)c1,-8%
12,COc1ccc(-c2cc(C(=O)N[C@H]3CCN(c4ccc(=O)[nH]n4)C3)c(C)n2C)cc1,58%
13,CN(C(=O)Cn1c(=O)n(-c2cc(F)cc(F)c2)c(=O)c2sccc21)c1ccccc1,9%
14,CC1CN(C(=O)C(C(C)C)N2CC(C)OC(C)C2)CCO1 (stereo unspecified),-12%
15,CCn1nc(-n2cnnc2)c(NS(=O)(=O)c2ccc(Br)cc2C)c1C,12%
16,O=C(CN1CCN(Cc2ccc(F)cc2)C1=O)NC1CCCCCCC1,0%
17,NC(=O)COCC(=O)Nc1ccccc1,-9%
18,Cc1cccc(NC(=O)c2cc(C)nc3c2c(C)nn3-c2ccc(F)cc2)c1,0%
19,COc1ccc(-n2nc(C(=O)N3CCOCC3)c(=O)cc2OC)cc1,3%
20,O=C1CCC(C(=O)N2CCC[C@H]2c2ccncc2)=NN1c1ccccc1,-11%
21,Cc1cc(C)n(C(=O)Cn2nc(C(F)F)cc2C)n1,11%
22,Cc1cccc(NC(=O)CCC(=O)OCC(F)(F)F)c1C,-1%
23,Cc1nnc(-c2ccccc2NC(=O)CCC2CCC(C)O2)o1 (stereo unspecified),-16%
24,Cc1cnc(C2CCC2)n1CCNS(=O)(=O)c1ccccc1,2%
25,CCC(C)NCC(O)Cn1c(-c2ccccc2)c(-c2ccccc2)c2cc(C)ccc21 (stereo unspecified),92%
26,CCC(=O)N1CCC(Nc2cccc(-c3nc(C4CC4)n[nH]3)c2)CC1,-24%

row,Structure (SMILES),% Inhibition
1,NC1CC(NCCc2cccc3cccnc23)c2ccccc21 (stereo unspecified),36%
2,Cc1cc(F)c(C(=O)Nc2nc(-c3cnn(C)c3)cs2)cc1F,-4%
3,O=C(NC1CCCC1)N1CCN(S(=O)(=O)c2cccc(F)c2)CC1,2%
4,COc1ccc(NC(=O)CN2N=C(C(=O)Nc3ccccc3)CCC2=O)cc1,-2%
5,Cc1ccccc1S(=O)(=O)N1CCN(c2c(C)n(-c3ccccc3)c(=O)n(CC(C)C)c2=O)CC1,14%
6,Cc1ccc(CC[C@H]2Nc3ccccc3C(c3ccccc3)(c3ccccc3)O2)o1,66%
7,COc1cccc(NC(=O)Cn2c(=O)n(C)c(=O)c3sc(N4CCCC4)nc32)c1,1%
8,N#Cc1ccc(NC(=O)[C@](F)(OC(F)(F)C(F)(F)C(F)(F)F)C(F)(F)F)cc1,-2%
9,Cc1nn(-c2nc3ccccc3[nH]2)c(O)c1Cc1ccccc1,17%
10,COCc1cc(C(=O)N[C@H](c2ccccc2)C2CCOCC2)no1,8%
11,O=C(Nc1ccc(F)cc1)c1c(-c2ccc(Cl)cc2)nc2n1CCS2(=O)=O,-4%
12,Cc1ccc(OCC(=O)Nc2cc(C)nn2-c2nc3c(cnn3-c3ccc(C)c(C)c3)c(=O)[nH]2)cc1,57%
13,Cc1nnc(CNC(=O)Nc2cccc3c4c(oc23)CCCC4)o1,72%
14,NS(=O)(=O)c1ccc(-c2noc(C3(c4cccc(F)c4)CCC3)n2)cc1,-9%
15,CC(C)c1cc(CN(Cc2cc(C(C)C)c(O)c(C(C)C)c2)C2CCCCC2)cc(C(C)C)c1O,98%
16,COc1cc(OC)cc(C2(O)CCN(C(=O)CCc3ccccc3F)CC2)c1,-20%
17,C=Cn1cc[n+](CC(=O)c2ccc(-c3ccccc3)cc2)c1,51%
18,COc1ccc(CN2CC[C@@H]3C(=O)NCCCCCCN(Cc4ccncc4)[C@@H]3C2)cc1Cn1ccnc1,37%
19,COc1ccc(-c2cc(-c3ccccc3)nc(N3CCC(C)CC3)n2)cc1,43%
20,Cn1cc(-c2csc(NC(=O)c3ccc4[nH]cnc4c3)n2)cn1,7%
21,CN1C(=O)N(c2cc(Cl)cc(Cl)c2)C(=O)[C@]12CN(c1ccc(C(=O)O)cn1)C[C@H]2c1ccc(C#N)cc1,15%
22,C[C@@H]1CN(CCN(C)C(=O)Nc2nc(C3CC3)cs2)C[C@H](C)O1,9%
23,O=C(Nc1ccccc1)c1ccc2c(c1)C(=O)N(CCc1ccccc1)C2=O,-15%
24,O=C(C[C@H]1CCN(C(=O)Nc2ccc3c(c2)OCCO3)C1)NCc1ccncc1,7%
25,COc1cccc(N2CCN(C(=O)c3cn4cc(-c5ccc(Cl)cc5)ccc4n3)CC2)c1,2%
26,Oc1ccccc1CNc1cccc2cccnc12,97%

row,Structure (SMILES),% Inhibition
1,CCOc1ccc(CNC(=O)c2sccc2NC(=O)c2cnccn2)cc1,-15%
2,O=C(Cc1ccc(N(Cc2cccc(F)c2)C(=O)c2cccc(F)c2)cc1)NCCN1CCCCC1,29%
3,CC1CCCCC1NC(=O)CN1CCN(Cc2cccc(Cl)c2)C1=O (stereo unspecified),-4%
4,Cc1cc(C)nc(NCCC[C@H]2CCCCO2)n1,-15%
5,CCOc1cc(CNCCN2CCOCC2)cc(Cl)c1OCc1ccccc1,9%
6,COc1ccc(C2=NN(C(C#N)c3cccc(OC)c3O)C(c3ccccc3)C2)cc1 (stereo unspecified),3%
7,c1ccc(CCc2nnc3n2CCOC3)cc1,3%
8,CCCS(=O)(=O)NC1CCC2(CC1)OCCO2,-18%
9,Cc1ccc(C2c3ccsc3CCN2CCC(=O)N2CCN(C(=O)Cc3cccs3)C(C)C2)cc1 (stereo unspecified),26%
10,COc1cc(NC(=O)N2CC(c3noc(-c4ccccc4)n3)C2)cc(OC)c1OC,3%
11,Cc1cc(C)c(C(=O)O)cc1NC(=O)c1oc(C2CC2)nc1C,-8%
12,COc1ccc2c(c1)CN(C(=O)C1CC3CCC1C3)CC2 (stereo unspecified),11%
13,Cc1noc(C2CCN(CC(=O)Nc3ccccc3C(=O)NCC(C)C)CC2)n1,1%
14,CC[C@@]1(C)CCCN(C(=O)Cc2c(C)noc2Cl)C1,87%
15,CC1(C)OCc2cc(CNc3ccc4oc(=O)[nH]c4c3)ccc2O1,100%
16,O=C(C1CN(c2ncc(C(F)(F)F)cc2Cl)C1)N1CCCC1,11%
17,Cc1cc(C)c(S(=O)(=O)Cc2ccccc2)c(O)n1,12%
18,Cc1cc(C)n(CCC(=O)N2CC[C@H](c3nc(C4CCOCC4)no3)C2)n1,9%
19,Cc1cnc([C@H](C)NC(=O)c2conc2C(C)(C)N)s1,9%
20,CCc1c(C)nn(S(=O)(=O)c2ccc3ccccc3c2)c1O,-3%
21,Cc1noc(-c2csc(-c3c[nH]cn3)n2)n1,-1%
22,Cc1cc(C(=O)N[C@H]2CCS(=O)(=O)C2)nc(N(C)C)n1,2%
23,CCOC(=O)c1cnn(C)c1S(=O)(=O)N1CCCCC1,2%
24,O=C(NCCN1CCCC1)c1cc2n(n1)CCN(Cc1cccc(F)c1)C2=O,-27%
25,COc1ccc(-c2c(C(F)(F)F)n[nH]c2-c2ccc(OCc3ccccc3F)cc2O)cc1,91%
26,COc1ccccc1CNC(=O)c1cnn2c3c(cnc12)CCCC3,-2%

row,Structure (SMILES),% Inhibition
1,Cc1cc(Br)ccc1CNC(=O)CN1CCCCC1=O,13%
2,Cc1ccc(/C=C(\C(=O)NC[C@H]2CCCO2)n2ccccc2=O)cc1,12%
3,Cc1nn(Cn2nc(-c3ccc(F)cc3)c(Br)c2-c2ccc(F)cc2)c(C)c1Cl,6%
4,CN(C)C(=O)NCC1(NC(=O)N(C)C)CCC1,5%
5,Cc1cc(F)ccc1-n1ccc(C(=O)N(C[C@H]2CCOC2)C2CC2)n1,-12%
6,Cc1ccc(CNc2ccc(S(C)(=O)=O)cc2)c(=O)n1C,-9%
7,Cc1c(NC(=O)N2CCC(C)C(n3ccnc3)C2)cccc1N(C)C (stereo unspecified),7%
8,Cc1nn(Cc2cccc(F)c2)c(C)c1NC(=O)c1cccc(COc2ccc(Br)cc2)c1,16%
9,OC(CC(Nc1ccc(Cl)cc1)c1ccccc1)c1ccccc1 (stereo unspecified),-7%
10,Cc1noc(C)c1NS(=O)(=O)c1ccc2c(c1)OCCCO2,0%
11,O=C(O)c1cc(-c2ccc3c(c2)OCCO3)nc2c(Br)cc(Br)cc12,3%
12,O=C(NC1CCCCC1)c1nn(-c2ccccc2)c(=O)c2ccccc12,-12%
13,CC[n+]1c(/C=C/N(C)c2ccccc2)oc2ccccc21,76%
14,Brc1cnn(Cc2cnc(NC3C4CCOC4C34CCC4)s2)c1 (stereo unspecified),4%
15,O[C@@H](CNCc1ccsc1C(F)(F)F)c1cc(Cl)c2c(c1)OCCO2,29%
16,CC(=O)c1ccc(C(C)(C)C)cc1NC(=O)C(C)C,8%
17,Cc1ncsc1COC(=O)c1ccnc(N(C)C)c1,10%
18,CCc1nnc2ccc(S(=O)(=O)N(CC#N)c3ccccc3)cn12,-16%
19,Cc1cccc(C(=O)Nc2ccc(N3CCCCCC3)cc2C(=O)O)c1,-10%
20,COc1cccc(S(=O)(=O)N(C)[C@H]2CCc3n[nH]c(=O)n3CC2)c1,1%
21,Cc1nscc1C(=O)Nc1cccc(OCCN2CCCC2)c1,-15%
22,COc1cc(NC(=O)Cn2c(=O)n(C)c(=O)c3c2c(-c2ccccc2)cn3C)cc(OC)c1OC,-8%
23,COc1cccc2c(=O)c3c([nH]c12)CCN(CC(=O)NCc1ccccc1Cl)C3,37%
